# From PubChem BioAssay (NCATS)
# Results filed as inconclusive are left out. Where a call stands in place of a potency, no number is given. Activity calls are given as the source filed them. Unless noted, calls come from the whole dose curve; as a rule, active = well fitted cell-killing curve with a large enough effect; inconclusive = small, poorly fitted or top-dose-only effect; inactive = flat fitted curve, though single readings scatter.
# Columns and labels:
# [1] = Cell Viability - LYMP2-025 (AID 976); note: series mostly up to about 92 µM
# How it was run: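 Human lymphoblastoid LYMP2-025 cells (2500/well) were pre-incubated 5 hr at 37 C, then treated with compounds for 24 hr at 37 C in complete medium. Viability was read as intracellular ATP by CellTiter-Glo luminescence; AC50 from Hill fits.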
# [2] = Cell Viability - LYMP2-002 (AID 977);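 note: series mostly up to about 92 µM; compound exposure lasted 24 h at 37 °C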
# How it was run: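 Cytotoxicity is scored as concentration-dependent loss of cellular ATP in a human lymphoblastoid line after 24 hr compound treatment at 37 C. AC50 is obtained by modelling concentration-response data with the Hill equation.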
# [3] = Cell Viability - LYMP2-006 (AID 978); note: series mostly up to about 92 µM; nearly all actives have a fitted effect of over 60% in size
# How it was run: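 In this cytotoxicity screen, the human lymphoblastoid line grew in complete medium with test compounds for 24 hr at 37 C. Cellular ATP served as the viability signal.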
# [4] = Cell Viability - LYMP2-007 (AID 979);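 note: cells exposed to compound for 24 h before reading; nearly all actives have a fitted effect of over 60% in size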
# How it was run: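 Human lymphoblastoid cells (2500/well) were plated in complete medium, incubated 5 hr at 37 C, then exposed to compounds for 24 hr at 37 C. Intracellular ATP was read by CellTiter-Glo luminescence after 30 min at room temperature; AC50 from Hill fits.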
# [5] = Cell Viability - LYMP2-010 (AID 981); note: nearly all actives have a fitted effect of over 55% in size; note: potency is the fitted concentration of half-maximal effect
# How it was run: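 Human lymphoblastoid LYMP2-010 cells (2500/well) were preincubated 5 hr at 37 C, then exposed to compounds for 24 hr at 37 C in complete medium. Intracellular ATP was measured by CellTiter-Glo luminescence after 30 min at room temperature; AC50 from Hill-fitted concentration-response.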
# [6] = Cell Viability - LYMP2-012 (AID 982);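 note: cellular ATP by luciferase luminescence where a drop means cytotoxicity; cells exposed to compound for one day before reading; nearly all actives have a fitted effect of over 55% in size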
# [7] = Cell Viability - LYMP2-014 (AID 983); note: series mostly up to about 92 µM; nearly all actives have a fitted effect of over 50% in size
# How it was run: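 Human lymphoblastoid cells (2500/well) were pre-incubated 5 hr at 37 C, then exposed to compounds in complete medium for 24 hr at 37 C. Intracellular ATP was read by CellTiter-Glo luminescence after 30 min at room temperature; AC50 from Hill fits.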
# [8] = Cell Viability - LYMP2-016 (AID 984); note: nearly all actives have a fitted effect of over 55% in size
# How it was run: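 Concentration-dependent ATP depletion measured in LYMP2-016 lymphoblastoid cells, 24 h, 37 C; luciferase-based luminescent detection; Hill-equation AC50.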
# [9] = Cell Viability - LYMP2-018 (AID 985);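 note: compound exposure lasted 24 hr at 37 °C; nearly all actives have a fitted effect of over 50% in size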
# How it was run: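 Human lymphoblastoid cells (2500/well) were pre-incubated 5 hr at 37 C, then exposed to compounds for 24 hr at 37 C in complete medium. Viability was read as intracellular ATP by CellTiter-Glo luminescence; AC50 values came from Hill-equation fits.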
# [10] = Cell Viability - LYMP2-020 (AID 986); note: series mostly up to about 92 µM; nearly all actives have a fitted effect of over 55% in size
# How it was run: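 Human lymphoblastoid cells, 2500/well, were pre-incubated 5 hr at 37 C, then exposed to compounds for 24 hr at 37 C in complete medium. Intracellular ATP was read by CellTiter-Glo luminescence, and AC50 was derived by Hill fitting of concentration-response data.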
# [11] = Cell Viability - LYMP2-022 (AID 987); note: nearly all actives have a fitted effect of over 55% in size
# How it was run: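 Human lymphoblastoid cells, 2500/well, preincubated 5 hr at 37 C, then exposed to compounds over a concentration range for 24 hr at 37 C in complete medium. Viability read as intracellular ATP by CellTiter-Glo luminescence after 30 min at room temperature; AC50 from Hill fits.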
# [12] = Cell Viability - LYMP2-026 (AID 989); note: nearly all actives have a fitted effect of over 50% in size
# How it was run: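 Human lymphoblastoid cells (2500/well) in complete medium were preincubated 5 hr at 37 C, then exposed to compounds for 24 hr at 37 C. Cellular ATP was read by CellTiter-Glo luminescence; AC50 from Hill-equation fits of concentration-response data.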
# [13] = Cell Viability - LYMP1-002 - Assay at 24 hr (AID 993)
# How it was run: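 Human lymphoblastoid LYMP1-002 cells, 2500/well in complete medium, were treated with compounds for 24 h at 37 C; intracellular ATP was read by CellTiter-Glo luminescence. AC50 values came from Hill-equation fits of qHTS concentration-response data.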
# [14] = Cell Viability - LYMP1-002 - Assay at 40 hr (AID 994); note: nearly all actives have a fitted effect of over 60% in size
# How it was run: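 Human lymphoblastoid cells, 2500/well in complete medium, were preincubated 5 hr at 37 C, then exposed to compounds for 40 hr at 37 C. Intracellular ATP was read by CellTiter-Glo luminescence after 30 min at room temperature; AC50 from Hill-equation fits.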
# [15] = qHTS Assay for Identification of Small Molecule Inducers of Hypoxia Response (AID 2120; active = well fitted curve in the direction sought with a large enough effect in the signal ratio, with a control signal flat, not every such curve was filed as active; the % refers to the signal ratio)
# How it was run: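 HRE-beta-lactamase reporter in CellSensor HRE-bla ME-180 cells, 2500 cells/well in Opti-MEM with 0.5% dialyzed FBS; compounds tested as titration series, 17 h at 37 degrees C. CCF4 substrate 2.5 h at room temperature; AC50 from 460/530 nm ratio.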
# [16] = Cell Viability - LYMP2-008 (AID 980); note: nearly all actives have a fitted effect of over 60% in size
# How it was run: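 Human lymphoblastoid cells (2500/well) were plated, held 5 hr at 37 C, then exposed to compounds for 24 hr at 37 C in complete medium. Intracellular ATP was read by CellTiter-Glo luminescence; AC50 from Hill-fitted concentration-response.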
# [17] = Cell Viability - LYMP2-024 (AID 988); note: nearly all actives have a fitted effect of over 60% in size; note: potency is the fitted concentration of half-maximal effect
# How it was run: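 Human lymphoblastoid cells (2500/well) in complete medium were preincubated 5 hr at 37 C, then exposed to compounds for 24 hr at 37 C. Intracellular ATP was read by CellTiter-Glo luminescence; AC50 from Hill-equation fits of concentration-response data.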
SMILES,Potency [1],Potency [2],Potency [3],Potency [4],Potency [5],Potency [6],Potency [7],Potency [8],Potency [9],Potency [10],Potency [11],outcome [12],Potency [13],Potency [14],outcome [15],Potency [16],Potency [17]
Cc1ccccc1Br,inactive,inactive,inactive,inactive,inactive,inactive,inactive,inactive,inactive,inactive,inactive,inactive,inactive,inactive,inactive,–,–
Nc1c(Cl)cc(Cl)cc1Cl,inactive,inactive,inactive,–,inactive,inactive,inactive,inactive,inactive,inactive,inactive,inactive,inactive,inactive,inactive,inactive,inactive
Cc1ccccc1C(=O)O,inactive,inactive,inactive,inactive,inactive,inactive,inactive,inactive,inactive,inactive,inactive,inactive,inactive,inactive,inactive,–,–
C=C(C)C(=O)OCCCCCCCCCC,inactive,inactive,inactive,inactive,inactive,inactive,inactive,inactive,inactive,inactive,inactive,inactive,inactive,inactive,inactive,–,inactive
Cc1ccc(C)c([N+](=O)[O-])c1,inactive,inactive,inactive,inactive,inactive,inactive,inactive,inactive,inactive,inactive,–,inactive,inactive,inactive,inactive,–,inactive
O=Cc1ccccc1Cl,inactive,inactive,inactive,inactive,inactive,inactive,inactive,inactive,inactive,inactive,inactive,inactive,inactive,inactive,inactive,–,inactive
CC/C(C)=N/O,inactive,inactive,inactive,inactive,inactive,inactive,–,inactive,inactive,inactive,inactive,inactive,inactive,inactive,inactive,inactive,–
O=C1OC(=O)c2cc([N+](=O)[O-])ccc21,inactive,inactive,inactive,–,–,inactive,inactive,inactive,inactive,inactive,inactive,inactive,inactive,inactive,inactive,inactive,inactive
O=Nc1ccc(NO)cc1,inactive,inactive,inactive,–,50.1 µM (active),–,inactive,–,–,–,–,inactive,inactive,–,inactive,inactive,39.8 µM (active)
CC(C)(O)C(=O)O,inactive,inactive,inactive,inactive,inactive,inactive,–,inactive,inactive,inactive,inactive,inactive,–,inactive,inactive,inactive,inactive
CCC(=O)/C=C/C1C(C)=CCCC1(C)C (stereo not drawn),inactive,inactive,inactive,–,50.1 µM (active),–,inactive,inactive,inactive,inactive,–,inactive,inactive,inactive,inactive,inactive,–
C[C@@H]1O[C@@H](O[C@@H]2[C@@H](O)[C@H](OCCc3ccc(O)c(O)c3)O[C@H](CO[C@@H]3O[C@H](CO)[C@@H](O)[C@H](O)[C@H]3O)[C@H]2OC(=O)/C=C/c2ccc(O)c(O)c2)[C@H](O)[C@H](O)[C@H]1O,inactive,inactive,inactive,–,–,inactive,inactive,inactive,inactive,inactive,inactive,inactive,inactive,–,inactive,inactive,–
CC(=O)CCc1ccccc1,inactive,inactive,inactive,–,inactive,inactive,inactive,inactive,inactive,inactive,inactive,inactive,inactive,inactive,inactive,inactive,inactive
Nc1nc(-c2ccccc2)cs1,inactive,inactive,inactive,inactive,inactive,inactive,inactive,inactive,inactive,inactive,inactive,inactive,inactive,inactive,inactive,–,inactive
CCOCCO,inactive,inactive,inactive,–,inactive,inactive,–,inactive,–,inactive,inactive,inactive,inactive,inactive,inactive,inactive,inactive
CC1CCC2CC1C2(C)C (stereo not drawn),inactive,inactive,inactive,–,inactive,inactive,–,inactive,–,inactive,inactive,inactive,inactive,inactive,inactive,–,inactive
CCCCCNCCCCC,inactive,inactive,inactive,inactive,inactive,inactive,–,inactive,inactive,inactive,inactive,inactive,inactive,inactive,inactive,inactive,–
CCNc1cc(O)ccc1C,inactive,inactive,inactive,inactive,inactive,inactive,inactive,inactive,inactive,inactive,inactive,inactive,inactive,inactive,inactive,–,inactive

SMILES,Potency [1],Potency [2],Potency [3],Potency [4],Potency [5],Potency [6],Potency [7],Potency [8],Potency [9],Potency [10],Potency [11],outcome [12],Potency [13],Potency [14],outcome [15],Potency [16],Potency [17]
Cc1ccc([N+](=O)[O-])c(N)c1,inactive,inactive,inactive,inactive,inactive,inactive,inactive,inactive,inactive,inactive,inactive,inactive,inactive,inactive,inactive,–,inactive
O=C(O)c1ccc(CO)o1,inactive,inactive,inactive,inactive,–,–,inactive,inactive,inactive,inactive,inactive,inactive,inactive,inactive,inactive,inactive,–
Cc1ccc(Cl)cc1N,inactive,inactive,inactive,–,inactive,inactive,inactive,inactive,inactive,inactive,inactive,inactive,inactive,inactive,inactive,–,inactive
O=C1OC(=O)c2c(Cl)c(Cl)c(Cl)c(Cl)c21,inactive,inactive,inactive,inactive,inactive,inactive,inactive,inactive,inactive,inactive,inactive,inactive,–,inactive,inactive,–,–
O=C(O)CN(CC(=O)O)CC(=O)O,inactive,inactive,inactive,inactive,inactive,inactive,inactive,inactive,–,inactive,inactive,inactive,–,inactive,inactive,–,inactive
Cc1cc(C2(c3cc(C)c(O)cc3C)OS(=O)(=O)c3ccccc32)c(C)cc1O,inactive,inactive,inactive,–,inactive,inactive,inactive,inactive,inactive,inactive,–,inactive,–,inactive,inactive,inactive,inactive
CCCCOCCOCCOCCCC,inactive,inactive,inactive,–,inactive,inactive,inactive,inactive,inactive,inactive,–,inactive,inactive,inactive,inactive,inactive,inactive
Cc1cccc2cccnc12,inactive,inactive,inactive,–,inactive,inactive,inactive,inactive,inactive,inactive,inactive,inactive,inactive,inactive,inactive,inactive,inactive
CCCCC(CC)CO (stereo not drawn),inactive,inactive,inactive,–,inactive,inactive,inactive,inactive,–,inactive,inactive,inactive,inactive,inactive,inactive,inactive,inactive
BrC/C=C/CBr,inactive,inactive,inactive,–,inactive,inactive,–,inactive,inactive,inactive,inactive,inactive,inactive,inactive,inactive,–,–
Nc1cccc(N)c1,–,inactive,inactive,inactive,inactive,inactive,inactive,inactive,inactive,inactive,inactive,inactive,inactive,inactive,inactive,inactive,inactive
c1ccc2[nH]cnc2c1,inactive,inactive,inactive,inactive,inactive,inactive,–,inactive,inactive,inactive,inactive,inactive,inactive,–,inactive,inactive,–
CCC(C)O (stereo not drawn),inactive,inactive,inactive,inactive,inactive,inactive,inactive,inactive,inactive,inactive,inactive,inactive,inactive,inactive,inactive,–,inactive
CC(=O)c1ccc([N+](=O)[O-])cc1,inactive,inactive,inactive,–,inactive,inactive,–,–,inactive,inactive,inactive,inactive,inactive,inactive,inactive,inactive,inactive
NC(=S)NNC(N)=S,inactive,inactive,inactive,inactive,inactive,inactive,–,inactive,inactive,inactive,–,inactive,inactive,–,inactive,inactive,–
COC(=O)CCCC(=O)OC,inactive,inactive,inactive,inactive,inactive,inactive,–,inactive,inactive,inactive,inactive,inactive,inactive,inactive,inactive,–,–
CN(C)c1cccc(O)c1,inactive,inactive,inactive,–,inactive,inactive,inactive,inactive,inactive,inactive,inactive,inactive,inactive,inactive,inactive,inactive,inactive
